Measured values from PubChem BioAssay AID1159580 (chemical genetic matrix, 2015).
“And” between values parts separate entries of the source, which are not always exact repeats. Equal values may be shown once. Among all 5,500 compounds or so, about 2,000 (36%) were called active. Inconclusive results (about 18%) are left out. Rule as the data show it: active = normalized growth mostly below about 0.91 (no sharp cut-off); inconclusive = no clear call, values can overlap the other calls; inactive = mostly above about 0.92. The list shows a part of the results.

Assay: chemical genetic growth profiling, strain panel (AID 1159580);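 also: tested at 20 µM; growth read once vehicle control cultures reached saturation at 30 °C; 1 = growth at the plate median or of vehicle wells; lower values mean less growth of the strain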
Details: S. cerevisiae deletion strains, growth OD

Measured: normalized growth

CC(=O)OCC(=O)[C@@]1(O)[C@H](C)CC2C3CCC4=CC(=O)C=C[C@]4(C)[C@@]3(F)[C@@H](O)C[C@@]21C (some centres undefined)
inactive: locus YAL013W, strain DEP1, hits give low values 1.01 | locus YAL021C, strain ccr4, hits give low values 0.959 | locus YAL026C, strain drs2, hits give low values 1 | locus YAL030W, strain snc1, hits give low values 0.969 | locus YBL061C, strain skt5, hits give low values 0.985 | locus YBR009C, strain hhf1, hits give low values 0.983 | locus YBR021W, strain FUR4, hits give low values 0.995 | locus YBR023C, strain chs3, hits give low values 0.978 | locus YBR171W, strain sec66, hits give low values 0.957 | locus YBR229C, strain ROT2, hits give low values 1.01 | locus YBR231C, strain swc5, hits give low values 0.962 | locus YBR279W, strain paf1, hits give low values 0.991 | locus YCL011C, strain gbp2, hits give low values 0.988 | locus YCL016C, strain dcc1, hits give low values 1.01 | locus YCL029C, strain bik1, hits give low values 1 | locus YCL061C, strain MRC1, hits give low values 0.98 | locus YCL069W, strain vba3, hits give low values 0.987 | locus YCR088W, strain abp1, hits give low values 0.984 | locus YDL005C, strain med2, hits give low values 0.964 | locus YDL035C, strain GPR1, hits give low values 1.03 | locus YDL040C, strain nat1, hits give low values 0.961 | locus YDL074C, strain BRE1, hits give low values 1.01 | locus YDL101C, strain DUN1, hits give low values 0.999 | locus YDL134C, strain PPH21, hits give low values 1.02 | locus YDL185W, strain tfp1, hits give low values 1.01 | locus YDL192W, strain arf1, hits give low values 0.998 | locus YDR001C, strain nth1, hits give low values 0.951 | locus YDR069C, strain doa4, hits give low values 0.948 | locus YDR101C, strain arx1, hits give low values 1.02 | locus YDR137W, strain rgp1, hits give low values 0.997 | locus YDR150W, strain NUM1, hits give low values 1.01 | locus YDR159W, strain sac3, hits give low values 0.962 | locus YDR162C, strain NBP2, hits give low values 1.02 | locus YDR195W, strain ref2 0.933 | locus YDR297W, strain sur2, hits give low values 0.988 | locus YDR318W, strain mcm21, hits give low values 0.999 | locus YDR334W, strain swr1, hits give low values 0.948 | locus YDR335W, strain msn5, hits give low values 0.966 | locus YDR388W, hits give low values 0.997 | locus YDR392W, strain spt3, hits give low values 1.07 | locus YDR502C, strain sam2, hits give low values 0.998 | locus YEL003W, strain gim4, hits give low values 0.981 | locus YEL037C, strain rad23, hits give low values 0.98 | locus YEL061C, strain CIN8 (second series), hits give low values 0.975 | locus YEL061C, strain CIN8, hits give low values 1.01 | locus YER015W, strain faa2, hits give low values 0.985 | locus YER016W, strain bim1, hits give low values 1.04 | locus YER110C, hits give low values 0.995 | locus YER111C, strain swi4, hits give low values 0.986 | locus YER155C, strain BEM2 (second series), hits give low values 0.967 | locus YER155C, strain BEM2, hits give low values 0.999 | locus YER167W, strain BCK2, hits give low values 1.01 | locus YFR010W, strain ubp6, hits give low values 0.958 | locus YGL078C, strain dbp3, hits give low values 0.997 | locus YGL086W, strain mad1, hits give low values 1 | locus YGL167C, strain pmr1, hits give low values 0.954 | locus YGL173C, strain kem1, hits give low values 0.961 | locus YGL227W, strain vid30, hits give low values 0.974 | locus YGL240W, strain doc1, hits give low values 0.949 | locus YGL248W, strain PDE1, hits give low values 1 | locus YGL253W, strain hxk2, hits give low values 0.984 | locus YGR078C, strain PAC10, hits give low values 1.01 | locus YGR135W, strain pre9, hits give low values 0.993 | locus YGR252W, strain gcn5, hits give low values 0.955 | locus YHR013C, strain ard1, hits give low values 0.998 | locus YHR027C, strain rpn1, hits give low values 0.982 | locus YHR030C, strain SLT2, hits give low values 1.01 | locus YHR079C, strain IRE1 (second series), hits give low values 0.996 | locus YHR079C, strain IRE1, hits give low values 1.01 | locus YHR094C, strain hxt1, hits give low values 0.995 | locus YHR129C, strain ARP1, hits give low values 1.01 | locus YHR142W, strain chs7, hits give low values 0.961 | locus YHR200W, strain rpn10, hits give low values 0.995 | locus YIL066C, strain RNR3, hits give low values 1.02 | locus YIL073C, strain SPO22, hits give low values 0.99 | locus YIL125W, strain kgd1, hits give low values 0.997 | locus YIR030C, strain dcg1, hits give low values 1 | locus YJL092W, strain hpr5, hits give low values 0.977 | locus YJL095W, strain BCK1 (second series), hits give low values 0.968 | locus YJL095W, strain BCK1, hits give low values 1.02 and 1.01 | locus YJL115W, strain asf1, hits give low values 0.951 | locus YJL129C, strain trk1, hits give low values 0.956 | locus YJL134W, strain LCB3, hits give low values 1.01 | locus YJL154C, strain vps35, hits give low values 0.964 | locus YJL164C, strain tpk1, hits give low values 1 | locus YJL166W, strain qcr8, hits give low values 0.915 | locus YJL168C, strain set2, hits give low values 1.01 | locus YJL187C, strain SWE1 (second series), hits give low values 1.01 | locus YJR043C, strain POL32, hits give low values 1 | locus YJR066W, strain TOR1, hits give low values 0.988 | locus YKL009W, strain mrt4, hits give low values 1 | locus YKL068W, hits give low values 0.998 | locus YKL085W, strain MDH1 (second series), hits give low values 1.03 | locus YKL085W, strain MDH1, hits give low values 1.03 | locus YKL160W, strain elf1, hits give low values 0.971 | locus YKL190W, strain CNB1, hits give low values 1.01 | locus YKR001C, strain vps1, hits give low values 0.988 | locus YKR026C, strain gcn3, hits give low values 0.964 | locus YKR091W, strain srl3, hits give low values 0.97 | locus YLL001W, strain dnm1, hits give low values 0.926 | locus YLL026W, hits give low values 0.991 | locus YLL041C, strain sdh2, hits give low values 0.955 | locus YLR027C, strain aat2, hits give low values 0.979 | locus YLR039C, strain RIC1, hits give low values 1.02 | locus YLR058C, strain SHM2, hits give low values 1.01 | locus YLR102C, strain apc9, hits give low values 0.993 | locus YLR113W, strain HOG1, hits give low values 1.02 | locus YLR221C, strain rsa3, hits give low values 1.02 | locus YLR258W, strain gsy2, hits give low values 0.992 | locus YLR262C, strain YPT6 (second series), hits give low values 0.92 | locus YLR262C, strain YPT6, hits give low values 1.02 | locus YLR268W, strain sec22, hits give low values 1.01 | locus YLR320W, strain mms22, hits give low values 1.02 | locus YLR330W, strain CHS5, hits give low values 1.01 | locus YLR342W, strain FKS1 (second series), hits give low values 1.04 | locus YLR342W, strain FKS1, hits give low values 0.969 | locus YLR357W, strain rsc2, hits give low values 0.982 | locus YLR370C, strain arc18, hits give low values 0.98 | locus YLR371W, strain rom2, hits give low values 0.997 | locus YLR384C, strain iki3, hits give low values 0.965 | locus YLR418C, strain cdc73, hits give low values 0.954 | locus YML016C, strain PPZ1, hits give low values 1.01 | locus YML032C, strain rad52, hits give low values 0.997 | locus YML120C, strain ndi1, hits give low values 0.973 | locus YML124C, strain tub3, hits give low values 1.03 | locus YMR058W, strain fet3, hits give low values 0.97 | locus YMR078C, strain ctf18, hits give low values 0.998 | locus YMR125W, strain sto1, hits give low values 0.963 | locus YMR129W, hits give low values 0.988 | locus YMR205C, strain PFK2, hits give low values 0.958 | locus YMR223W, strain ubp8, hits give low values 0.999 | locus YMR231W, strain pep5, hits give low values 0.965 | locus YMR307W, strain GAS1, hits give low values 0.959 | locus YNL067W, strain RPL9B, hits give low values 1.01 | locus YNL071W, strain lat1, hits give low values 0.992 | locus YNL183C, strain NPR1, hits give low values 0.974 | locus YNL209W, strain ssb2, hits give low values 0.993 | locus YNL233W, strain BNI4, hits give low values 1.01 | locus YNL248C, strain rpa49, hits give low values 1.01 | locus YNL250W, strain rad50, hits give low values 0.975 | locus YNL271C, strain bni1, hits give low values 1 | locus YNL298W, strain CLA4, hits give low values 0.989 | locus YNL307C, strain MCK1, hits give low values 0.998 | locus YNL322C, strain KRE1 (second series), hits give low values 0.961 | locus YNL322C, strain KRE1, hits give low values 0.995 | locus YNR049C, strain mso1, hits give low values 0.982 | locus YNR052C, strain pop2, hits give low values 1.01 | locus YOL012C, strain htz1 0.869 | locus YOL147C, strain pex11, hits give low values 0.999 | locus YOR001W, strain rrp6, hits give low values 0.963 | locus YOR061W, strain CKA2, hits give low values 1.02 | locus YOR069W, strain VPS5, hits give low values 1.01 | locus YOR070C, strain gyp1, hits give low values 0.99 | locus YOR080W, strain dia2, hits give low values 0.946 | locus YOR083W, strain WHI5, hits give low values 0.978 | locus YOR106W, strain vam3, hits give low values 0.927 | locus YOR136W, strain idh2, hits give low values 0.994 | locus YOR144C, strain elg1, hits give low values 0.999 | locus YOR184W, strain ser1, hits give low values 1.01 | locus YOR231W, strain MKK1, hits give low values 1.03 | locus YOR265W, strain rbl2, hits give low values 0.982 | locus YOR270C, strain vph1, hits give low values 0.95 | locus YOR290C, strain snf2, hits give low values 1 | locus YOR316C, strain cot1, hits give low values 1 | locus YPL051W, strain arl3, hits give low values 1.01 | locus YPL078C, strain atp4, hits give low values 0.934 | locus YPL106C, strain sse1, hits give low values 0.969 | locus YPL240C, strain hsp82, hits give low values 0.969 | locus YPL256C, strain CLN2, hits give low values 1.03 | locus YPR119W, strain clb2, hits give low values 0.997 | locus YPR141C, strain kar3, hits give low values 0.99 | locus YPR163C, strain tif3, hits give low values 0.996 | locus YPR167C, strain met16, hits give low values 1 | strain wtn01, hits give low values 0.997
